Common to all, as to experiment: PBM binding z-score (relative to random genomic background probes); higher = stronger binding; sequences stand for … in GC…GCGATTGACAGCGTAGAATGAAGG
Assay [1] relates to FXR:RXRa (NR concentration 270 nM, RXRa partner concentration 90 nM). In outline: (§1)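 For binding z-scores, the reference was random background probes on custom Agilent 4×180K protein-binding microarrays. These arrays were incubated 1 h with ligand-free nuclear receptor dimers in PBS pH 7.4, 2% milk, 0.02% Triton X-100, 1 mM DTT, 0.2 mg/mL BSA and 0.4 mg/ml salmon testes DNA. Fluorescence was scanned after antibody detection of each partner (one per run) and regression-normalized.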

Assay [2] has as its system LXRa:RXRa (NR concentration 270 nM, RXRa partner concentration 90 nM). Summed up: as §1
The subject of assay [3] is LXRa homodimer (NR concentration 270 nM). In outline:
as §1

Assay [4] concerns LXRb:RXRa (NR concentration 270 nM, RXRa partner concentration 90 nM). Summed up:
as §1

Assay [5] relates to LXRb homodimer (NR concentration 270 nM). In outline: as §1
Assay [6] relates to PPARa:RXRa (NR concentration 270 nM, RXRa partner concentration 90 nM). In outline:
as §1

For assay [7], the system named is PPARg:RXRa (NR concentration 180 nM, RXRa partner concentration 90 nM). In outline: as §1
In assay [8] the test system is PPARg:RXRa 270nM:90nM, anti-RXR (NR concentration 270 nM, RXRa partner concentration 90 nM). Summed up:
as §1

Assay [9] relates to PPARg:RXRa 30nM:10nM, anti-RXR (NR concentration 30 nM, RXRa partner concentration 10 nM). In outline:
as §1

The subject of assay [10] is PPARg:RXRa 90nM:30nM, anti-RXR (NR concentration 90 nM, RXRa partner concentration 30 nM). Summed up: as §1
The test system of assay [11] is PPARg:RXRa DBDmut IVT, anti-RXR (DBD mutation: RXRa K156A/R161A, NR concentration 270 nM, RXRa partner concentration 90 nM). Summed up: as §1
Assay [12] has as its system PPARg:RXRa IVT, anti-PPARg (NR concentration 270 nM, RXRa partner concentration 90 nM). Summed up:
as §1

In assay [13] the test system is PPARg DBDmut:RXRa IVT, anti-PPARg (DBD mutation: PPARg1 K132A/R137A, NR concentration 270 nM, RXRa partner concentration 90 nM). In outline:
as §1

The subject of assay [14] is PPARg DBDmut IVT, anti-PPARg (DBD mutation: PPARg1 K132A/R137A, NR concentration 270 nM). Summed up: as §1
Assay [15] deals with PPARg homodimer (NR concentration 180 nM). In outline: as §1
Assay [16] concerns PXR:RXRa (NR concentration 270 nM, RXRa partner concentration 90 nM). In outline:
as §1

The subject of assay [17] is PXR homodimer (NR concentration 270 nM). Summed up: as §1
Assay [18] deals with RARa:RXR (NR concentration 270 nM, RXRa partner concentration 90 nM). Summed up: as §1
Assay [19] deals with RARa homodimer (NR concentration 270 nM). In outline: as §1
The subject of assay [20] is RARb:RXRa (NR concentration 270 nM, RXRa partner concentration 90 nM). Summed up:
as §1

Among the data in the supplement of paper PMC6555819 are PBM binding z-score values, retold here.

With TCATATAGGTAAACAGGCGAAAGTCCGTAAGTTA, the PBM binding z-score in [1] is 0.58; in [2], 0.715; in assay [3], 0.0889; in [4], 0.816; in assay [5], -0.0877; in [6], 1.56. The PBM binding z-score in assay [7] stood at 1.45; in assay [8], 2.91; in assay [9] it was 3.94; in assay [10], 3.3; in assay [11] it was 4.24; in assay [12] it was 2.83. Also, the PBM binding z-score was 0.751 in assay [13]; 0.916 in assay [14]; 1.19 in assay [15]; 0.767 in assay [16]; 0.508 in assay [17]; 1.04 in assay [18]. For the same sequence, the PBM binding z-score stood at 0.681 in [19] and 0.356 in assay [20].
Turning to ACTTACGGGTCAAAGAGGTTATAGCACGCGTATA, the PBM binding z-score stood at 6.96 in [1]; 5.48 in assay [2]; 1.34 in assay [3]; 4.61 in [4]; 0.72 in assay [5]; 5.71 in [6]. Moreover, the PBM binding z-score in [7] stood at 5.28; in assay [8] it was 5.31; in assay [9], 2.31; in assay [10], 4.28; in assay [11], 3.17; in assay [12], 3.85. Also, the PBM binding z-score came out at 1.03 in assay [13]; 1.26 in [14]; 3.6 in assay [15]; 4.91 in assay [16]; 2.73 in assay [17]; 4.84 in [18]. For the same sequence, the PBM binding z-score in assay [19] came to 1.4; in assay [20], 3.99.
As for CTCGAAAGGTGGGTTGAGGTGAGTATACGGATAA, the PBM binding z-score came out at 0.825 in [1]; 0.397 in assay [2]; 0.00532 in assay [3]; 1.1 in assay [4]; 0.353 in assay [5]; 1.22 in assay [6]. For the same sequence, the PBM binding z-score in assay [7] was 0.158; in assay [8], 0.31; in assay [9], -0.0559; in assay [10], -0.00652; in [11] it was 0.207; in assay [12], 0.842. The PBM binding z-score in assay [13] turned out to be 0.168; in assay [14], 0.0199; in assay [15] it was 0.652; in [16], 1.01; in assay [17], 0.754; in assay [18], 1.22. Besides, the PBM binding z-score amounted to 0.749 in assay [19] and 0.866 in assay [20].
With TTACCAAGGTGAGCTGAGGTCGGTGATCCAACTC, the PBM binding z-score in assay [1] is 0.603; in [2], 0.222; in [3], -0.197; in assay [4], 0.0956; in assay [5] it was -1.13; in assay [6], 1.07. Further, the PBM binding z-score in assay [7] was 0.209; in [8], 0.517; in assay [9], -0.0845; in assay [10], 0.37; in assay [11], 0.759; in assay [12] it was 1.6. The PBM binding z-score in assay [13] is -0.343; in [14], -0.369; in [15] it was -0.703; in assay [16] it was 2.47; in [17], -0.308; in assay [18], 1.19. Moreover, the PBM binding z-score in assay [19] is -0.395; in assay [20], 1.52.
In the case of TAGCCTAGGTCGTGGGCCAGTATACCACGCGAAC, the PBM binding z-score in [1] was 0.0973; in assay [2], 0.0379; in [3], -0.669; in assay [4], 0.0173; in assay [5], -0.88; in assay [6] it was 0.972. Moreover, the PBM binding z-score is 0.333 in [7]; 0.511 in [8]; -0.615 in assay [9]; -0.0658 in [10]; -0.693 in assay [11]; 0.595 in assay [12]. Further, the PBM binding z-score in [13] was -0.359; in [14], -1.24; in [15], -0.437; in assay [16], -0.344; in assay [17], -0.949; in [18], 0.14. The PBM binding z-score in [19] was -0.754; in assay [20], 1.19.
GCGACTGGGGCATCAGCAGGATACCATAACTTAA: the PBM binding z-score in [1] was -0.587; in assay [2] it was -0.962; in assay [3], -0.678; in assay [4], -0.508; in assay [5], -0.969; in assay [6] it was 0.0763. Besides, the PBM binding z-score in [7] was 0.883; in [8], 0.422; in [9] it was -0.491; in [10], -0.212; in [11], 3.9; in assay [12] it was 2.61. Further, the PBM binding z-score in [13] was -1.01; in assay [14], -0.959; in [15], -0.175; in [16], -0.691; in assay [17], -0.304; in assay [18], -0.475. The PBM binding z-score is -0.756 in assay [19] and 0.233 in [20].
As to ATCTCTCGGTAAAGATAGTTCAGTGAATGCAAAT, the PBM binding z-score in assay [1] turned out to be 0.327; in assay [2], 1.31; in [3], 0.62; in [4], 0.406; in [5] it was 0.893; in assay [6] it was 0.353. Besides, the PBM binding z-score in assay [7] was 0.0238; in [8], 0.0221; in assay [9], 0.409; in [10] it was 0.333; in assay [11] it was -0.304; in [12], 0.216. Further, the PBM binding z-score in assay [13] was found to be 0.814; in assay [14] it was 0.624; in [15] it was 1.08; in assay [16], 0.754; in assay [17], 0.572; in assay [18] it was 0.965. Further, the PBM binding z-score in [19] amounted to 1.32; in assay [20] it was 0.868.
